Results on 57 molecules are retold here after PubChem BioAssay AID489018 (Southern Research Specialized Biocontainment Screening …, 2010).

In all, about 2,300 compounds went through this assay and about 350 (15%) were called active. The list is a sample of the results. Results with a measured potency or affinity are listed apart. A number with no mark means an inactive call. The rule behind the calls is not given here.

The nature of the assay: HepG2 cell cytotoxicity, dose response, cytotoxicity control for non-replicating M. tuberculosis project (AID 489018).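 Note: HepG2 human liver cells; 100% = vehicle-treated cells and 0% = background signal.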 As to conditions: series mostly up to 20 µM; viability: at the top concentration.
One may read the viability as a read-out of living cells in per cent, often relative to untreated cells. For `CCc1ccc(C(=O)COC(=O)c2ccc(Cl)nc2)cc1`, the “viability” value is 98.2%.
For `Cc1cccc(NC(=O)COc2ccc(Br)cc2)n1` the value was 107%.
For `Cc1nc([N+](=O)[O-])c(Br)n1CC(=O)c1ccccc1`, the “viability” value was 96.7%.
In the case of `c1ccc(-c2nc3ccccn3c2NC2CCCC2)nc1`, the “viability” value is 89.2% [at 5 µM].
On to `O=C(N/N=C/C=C/c1ccccc1)c1ccncc1`, for which the “viability” value is 106%.
For `O=C(Nc1ccccn1)c1ccc(C(=O)c2ccccc2)cc1` the value was 93.6%; for `CC(C)(C)NCc1cc(Br)ccc1OCc1cccs1`, 70.4%.
In the case of `CC(C)CCCn1c(O)c(/C=C2/C=CC=N2)c(=O)[nH]c1=O` it was 107%; in that of `CC1=C(C)/C(=N\OS(=O)(=O)c2ccccc2)C=CC1=O`, 95.9%.
Regarding `CN(CC(=O)Nc1ccc(C#N)cc1)Cc1ccc(Cl)c(Cl)c1`, the “viability” value is 106%.
Turning to `Cc1ccccc1-c1cc2c(nn1)-c1ccccc1C2=O`, the “viability” value is 99.2%.
Consider `Nc1ccc2c(c1)oc1ccccc12`, for which the “viability” value was 113%.
Consider `COc1cc(OC)cc(-c2nc3ccccc3c(=O)o2)c1`, for which the “viability” value was 94.9%.
For `O=C(COC(=O)c1ccccc1)NC12CC3CC(CC(C3)C1)C2` the value was 100%; for `O=C(CC(=O)c1ccccc1O)c1cccc(F)c1`, 90.6%; for `O=C(O)c1ccc(NS(=O)(=O)/C=C/c2ccccc2)cc1O`, 101%.
Take `CCn1c(NC(=O)C2CCCCC2)nc2ccccc21`: the “viability” value was 103% [at 5 µM].
For `Cc1cc(NC(=O)COc2ccccc2)ccc1Cl`, the “viability” value was 89.3%.
Consider `O=c1cc(C(F)(F)F)[nH]c2c(C(F)(F)F)cccc12`, for which the “viability” value was 87.7%.
For the molecule `CCc1nonc1NC(=O)COc1ccc(Cl)c(C)c1`, the “viability” value was 105%.
`CCOC(=O)Nc1cccc(OCC(=O)Nc2ccccc2OC)c1`: the “viability” value is 114%.
For `CCOC(=O)Nc1ccc2c(c1)N(C(=O)CCN1CCOCC1)c1ccccc1S2=O` (configuration not stated) the value was 100%.
Turning to `O=C(Nc1nc2ccccc2[nH]1)c1cccc(Cl)c1`, the “viability” value was 88.9%.
`O=C(Nc1nc2ccccc2[nH]1)c1ccc(F)cc1`: the “viability” value is 82.1%.
Regarding `CN1CCC(O)(c2ccc(Cl)cc2)C(C(=O)c2ccc(Cl)cc2)C1` (configuration not stated), the “viability” value was 98.3%.
On to `O=C(COc1ccc(Cl)cc1)Nc1ccccc1Cl`, for which the “viability” value was 105% [at 5 µM].
For `CC(C)c1ccc(OCC(=O)NCc2ccccc2)cc1`, the “viability” value was 96.2%.
Turning to `Cc1ccc(C)c(-c2nnc(NC(=O)C3=COCCO3)o2)c1`, the “viability” value is 94.1%.
In the case of `O=C(NCCc1c[nH]c2ccccc12)c1cc2ccccc2oc1=O` it was 96.5%.
On to `COc1ccccc1N1CCN(C(=O)c2ccc([N+](=O)[O-])s2)CC1`, for which the “viability” value was 107% [at 5 µM].
As for `Fc1ccc(-c2nn(-c3ccccc3)cc2CNCc2ccccc2)cc1`, the “viability” value was 71.3%.
Consider `Cc1ccc(-n2cc(CNCCn3nc(C)cc3C)c(-c3ccc(F)cc3)n2)cc1`, for which the “viability” value was 76.2%.
With `Cc1cc(Br)ccc1OCC(=O)NNC(=O)C(=O)Nc1ccccc1`, the “viability” value is 109%.
For `O=C(CCN1C(=O)/C(=C/c2ccccc2Cl)SC1=S)N1CCCC1`, the “viability” value was 102% [at 5 µM].
As for `COc1cccc(OCc2nnc(-c3cccs3)o2)c1`, the “viability” value is 96.8%.
Turning to `Cc1ccc(Oc2c(C(N)=O)cc([N+](=O)[O-])cc2[N+](=O)[O-])cc1`, the “viability” value is 95.9% [at 5 µM].
As to `Cc1csc(=Nc2cccnc2)n1CC1CCCCC1`, the “viability” value is 89.3%.
Take `CCOC(=O)c1csc(COc2ccc(OC)cc2)n1`: the “viability” value is 103%.
With `COc1ccc(O)c(C(=O)CC(=O)c2ccc(F)cc2)c1`, the “viability” value is 97%.
`Cc1ccc(NC(=O)C2=C(c3ccccc3)S(=O)(=O)CCS2(=O)=O)cc1`: the “viability” value was 104% [at 5 µM].
As for `CCOC(=O)C1CCCN(Cc2ccc(OCc3ccccc3)cc2)C1` (configuration not stated), the “viability” value was 100%.
Turning to `CCOC(=O)C1CCN(Cc2ccc(-c3ccccc3)cc2)CC1`, the “viability” value was 103%.
As to `Cc1ccc(C(=O)OCC(=O)N2CCCCCC2)c(O)c1`, the “viability” value is 104%.
With `CCCCC1CCC(C(=O)Nc2ccc(S(=O)(=O)Nc3nccs3)cc2)CC1` (configuration not stated), the “viability” value is 97.8%.
As to `Cc1ccc(C(=O)N/N=C/c2cccc3ccccc23)cn1`, the “viability” value is 98%.
`Cc1nn(C)cc1/C=N/NC(=O)c1sc2ccccc2c1Cl`: the “viability” value was 83%.
`CC(C)c1nnc(NC(=O)c2cc3cc(Br)ccc3oc2=O)s1`: the “viability” value was 93.2%.
As to `O=C(OCc1ccc([N+](=O)[O-])cc1)c1ccc2ccccc2n1`, the “viability” value is 94.9%.
Take `CN(C)CC/C=C1\c2cc(Cl)ccc2Sc2cc(F)c(F)cc21`: the “viability” value was 112% [at 5 µM].
For `O=C(CN1CCN(c2ccc([N+](=O)[O-])cc2)CC1)Nc1ccccn1`, the “viability” value was 77.3%.
In the case of `C/C(=N\NC(=O)c1cc([N+](=O)[O-])cc([N+](=O)[O-])c1)c1ccco1` it was 96%.
`COc1ccc(CN=C(C#N)C2=C(O)c3ccccc3C2=O)cc1`: the “viability” value is 88.4%.
For `O=c1c2c([N+](=O)[O-])cc([N+](=O)[O-])cc2sn1-c1ccc(Br)cc1`, the “viability” value is 105%.
As to `N/C(=N\OC(=O)c1cccc(Br)c1)c1ccc([N+](=O)[O-])cc1`, the “viability” value is 97.3%.
With `CCOC(=O)COn1c(-c2cccc(Cl)c2)nc2ccc([N+](=O)[O-])cc21`, the “viability” value is 89.2%.
For `O=c1c2cc(Cl)ccc2nc(-c2ccc([N+](=O)[O-])cc2)n1O`, the “viability” value was 78.1%.
For `O=C(NCc1cccs1)c1cc(-c2ccc(O)cc2)on1` the value was 88.8%.
